“And” between values parts separate entries of the source, which are not always exact repeats. Equal entries are not always repeated. Results filed as inconclusive are left out. Some structures have more than one record in an assay (separate samples or runs), and their calls can disagree. The source made the active and inactive calls. The calls were made as follows, unless noted: active = hit-call score of the fitted dose curve at least 0.9, where 1 is the maximum; inactive = score below 0.9.

By AC50 is commonly meant the midpoint of the concentration-response curve, whichever way the signal moves.

Experiment [1] can be described thus: ATG_PBREM_CIS: Attagene CIS-FACTORIAL HepG2 Assay for human Phenobarbital-responsive Enhancer Module (PBREM) (AID 2282955). The note with it: HepG2 PBREM cis-reporter, Attagene multiplexed transcription; actives raise or lower the signal. The method, boiled down:
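Endogenous transcription factors in human liver HepG2 cells drive a PBREM cis-element reporter, whose transcript level after 24 h treatment is quantified by RT-PCR with capillary electrophoresis; activity fitted in both directions against DMSO.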

For experiment [2], the target named is Paired box protein Pax-6 (Homo sapiens) (UniProt P26367). The experiment in a line: ATG_Pax6_CIS: Attagene CIS-FACTORIAL HepG2 Assay for human Paired Box 6 (PAX6) (AID 2282956). The note with it: HepG2 CIS-FACTORIAL PAX6 reporter transcription, RNA readout; actives raise or lower the signal. The method in brief: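 Transient MRTU transfection of HepG2 → compound exposure 24 h → TriZol RNA, oligo(dT) RT → PCR, 6-FAM primer extension, HpaI cut → capillary electrophoresis; activity fitted both directions against DMSO.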
Paired box protein Pax-6 (Homo sapiens), sequence (P26367 whole entry, looked up): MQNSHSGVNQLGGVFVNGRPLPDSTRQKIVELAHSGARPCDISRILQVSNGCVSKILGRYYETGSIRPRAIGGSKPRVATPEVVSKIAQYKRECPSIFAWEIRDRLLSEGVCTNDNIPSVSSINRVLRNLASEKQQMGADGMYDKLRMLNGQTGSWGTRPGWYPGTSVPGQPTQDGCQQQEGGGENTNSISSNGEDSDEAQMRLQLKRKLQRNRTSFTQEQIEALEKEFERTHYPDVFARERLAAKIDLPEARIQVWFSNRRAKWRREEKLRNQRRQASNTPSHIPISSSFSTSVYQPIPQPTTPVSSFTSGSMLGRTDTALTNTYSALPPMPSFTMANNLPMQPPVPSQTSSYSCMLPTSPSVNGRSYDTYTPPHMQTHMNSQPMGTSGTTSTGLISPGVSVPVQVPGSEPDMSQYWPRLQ

The nature of experiment [3]: ATG_PXRE_CIS: Attagene CIS-FACTORIAL HepG2 Assay for human Pregnane X Receptor Element (PXRE) (AID 2282957). The note with it: HepG2 Attagene CIS-FACTORIAL PXRE reporter, mRNA; actives raise or lower the signal. The method, boiled down:
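Cells: HepG2, transiently transfected reporter units under cis promoter control. Exposure: 24 h. Detection: reporter mRNA via RT-PCR/CE fluorescence; bidirectional fitting, DMSO-referenced.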

Experiment [4] is described as follows: ATG_PPRE_CIS: Attagene CIS-FACTORIAL HepG2 Assay for human Peroxisome Proliferator-activated Response Element (PPRE) (AID 2282958). The note with it: HepG2 PPRE cis-element reporter, Attagene transcription factor profiling; actives raise or lower the signal. The method in brief:
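HepG2, transient MRTU transfection (cis promoter elements, endogenous TFs). 24 h dosing. RNA → oligo(dT) RT → PCR → 6-FAM primer extension → HpaI digest → CE. Bidirectional fit vs DMSO.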

A short description of experiment [5]: ATG_RORE_CIS: Attagene CIS-FACTORIAL HepG2 Assay for human RAR-related Orphan Receptor Element (RORE) (AID 2282959). The note with it: HepG2 Attagene cis-factorial RORE reporter, mRNA; actives raise or lower the signal. The method, boiled down: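 Transient MRTU transfection of human HepG2 liver cells (FuGene 6); 24 h compound exposure; TriZol RNA, oligo(dT) RT, PCR, FAM labeling, HpaI cut, CE fragment analysis. DMSO = negative control/baseline.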

The nature of experiment [6]: ATG_Sox_CIS: Attagene CIS-FACTORIAL HepG2 Assay for human SRY-box transcription factor (SOX) (AID 2282960). The note with it: HepG2 Attagene cis-factorial SOX reporter, mRNA; actives raise or lower the signal. The method in brief: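 Endogenous factor activity in human liver HepG2 cells carrying transfected cis-regulated reporter units. RNA taken 24 h post-dose, reverse-transcribed, PCR-amplified and sized by capillary electrophoresis. Gain or loss of signal fitted relative to DMSO.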

Experiment [7] deals with Transcription factor Sp1 (Homo sapiens) (UniProt P08047). Kind of experiment: ATG_Sp1_CIS: Attagene CIS-FACTORIAL HepG2 Assay for human Specificity Protein 1 (Sp1) (AID 2282961). The note with it: HepG2 Sp1 cis-reporter transcription, actives raise or lower the signal. The method in brief: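 Transient MRTU-transfected HepG2, 24 h compound exposure. Total RNA → oligo(dT) RT → PCR of reporter → 6-FAM primer extension → HpaI digest → CE. Endpoint fitted both directions vs DMSO.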
Transcription factor Sp1 (Homo sapiens), sequence (P08047 whole entry, looked up): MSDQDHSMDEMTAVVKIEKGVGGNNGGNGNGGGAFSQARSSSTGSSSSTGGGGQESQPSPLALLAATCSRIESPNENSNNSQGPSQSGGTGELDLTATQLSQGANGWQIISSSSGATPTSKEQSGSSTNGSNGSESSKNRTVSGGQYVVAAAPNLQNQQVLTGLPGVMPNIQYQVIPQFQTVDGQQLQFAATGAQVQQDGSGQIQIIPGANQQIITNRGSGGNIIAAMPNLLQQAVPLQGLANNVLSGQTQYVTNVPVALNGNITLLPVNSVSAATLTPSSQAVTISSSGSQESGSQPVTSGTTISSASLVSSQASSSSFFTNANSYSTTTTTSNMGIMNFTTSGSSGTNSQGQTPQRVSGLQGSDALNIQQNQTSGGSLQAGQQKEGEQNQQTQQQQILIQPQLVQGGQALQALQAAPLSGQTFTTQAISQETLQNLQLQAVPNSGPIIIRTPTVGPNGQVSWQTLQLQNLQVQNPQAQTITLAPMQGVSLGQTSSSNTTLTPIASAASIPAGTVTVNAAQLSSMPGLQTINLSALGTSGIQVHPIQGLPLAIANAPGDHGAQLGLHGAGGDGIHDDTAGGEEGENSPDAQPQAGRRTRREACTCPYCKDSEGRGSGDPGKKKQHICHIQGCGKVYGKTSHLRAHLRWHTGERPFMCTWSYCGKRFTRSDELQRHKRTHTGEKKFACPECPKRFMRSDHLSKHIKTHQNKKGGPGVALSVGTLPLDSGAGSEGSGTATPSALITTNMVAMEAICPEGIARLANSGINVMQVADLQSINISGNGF

Experiment [8] is described as follows: ATG_SREBP_CIS: Attagene CIS-FACTORIAL HepG2 Assay for human Sterol Regulatory Element Binding (SREBP) (AID 2282962). The note with it: HepG2 Attagene cis-factorial SREBP reporter, mRNA; actives raise or lower the signal. The method in brief:
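Transfected HepG2 (cis-regulated reporter library, endogenous TFs) → compound 24 h → total RNA → oligo(dT) RT → reporter-specific PCR → FAM primer extension, HpaI cut → CE fluorescence. Fit bidirectional vs DMSO.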

The target in experiment [9] is Signal transducer and activator of transcription 3 (Homo sapiens) (UniProt P40763). The experiment in a line: ATG_STAT3_CIS: Attagene CIS-FACTORIAL HepG2 Assay for human Signal Transducer and Activator of Transcription 3 (STAT3) (AID 2282963). The note with it: HepG2, Attagene cis-factorial STAT3 reporter transcription; actives raise or lower the signal. The method, boiled down:
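Transcript-level reporter assay. HepG2 transient MRTU transfection, 24 h exposure, fluorescence detection after RT-PCR and CE; DMSO baseline.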

Experiment [10] is described as follows: ATG_TA_CIS: Attagene CIS-FACTORIAL HepG2 Assay for human TA Basal Promoter (AID 2282964). The note with it: HepG2 Attagene CIS-factorial TA basal promoter reporter; actives raise or lower the signal. The method in brief:
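Background internal-marker endpoint from a 52-component HepG2 cis-reporter panel. Cells treated 24 h; reporter transcripts quantified via RT-PCR and CE fluorescence against DMSO baseline.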

Experiment [11] can be described thus: ATG_TCF_b_cat_CIS: Attagene CIS-FACTORIAL HepG2 Assay for human T-Cell-Factor with beta-catenin (TCF/b-cat) (AID 2282965). The note with it: HepG2 TCF/beta-catenin cis-reporter transcription, actives raise or lower the signal. The method, boiled down:
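HepG2 cells transiently transfected with multiple cis-promoter-regulated reporter transcription units, so endogenous transcription factor activity is measured. Reporter mRNA read 24 hours after dosing by RT-PCR, fluorescent labelling and capillary electrophoresis; bidirectional fitting against DMSO.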

A short description of experiment [12]: ATG_TAL_CIS: Attagene CIS-FACTORIAL HepG2 Assay for human TAL Basal Promoter (AID 2282966).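 Also: background control endpoint measuring basal TAL promoter reporter mRNA not a specific factor.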 The note with it: HepG2 Attagene cis-factorial TAL promoter reporter; actives raise or lower the signal. The method, boiled down: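 RT-PCR plus capillary electrophoresis quantifies reporter mRNA induction in transiently transfected HepG2 cells after 24 h chemical treatment. DMSO serves as negative control and baseline for bidirectional fitting.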

The nature of experiment [13]: ATG_TGFb_CIS: Attagene CIS-FACTORIAL HepG2 Assay for human Transforming Growth Factor (TGF) (AID 2282967). The note with it: HepG2 Attagene CIS TGFb reporter, mRNA transcription; actives raise or lower the signal. The method, boiled down: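 Liver HepG2 line, cis-factorial reporter panel, 24 h dosing. Quantitation: RT-PCR products labeled with 6-FAM, cut with HpaI, resolved by capillary electrophoresis; DMSO-referenced bidirectional analysis.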

A short description of experiment [14]: ATG_VDRE_CIS: Attagene CIS-FACTORIAL HepG2 Assay for human Vitamin D Receptor Element (VDRE) (AID 2282968). The note with it: HepG2 VDRE cis-reporter transcription, actives raise or lower the signal. The method, boiled down: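 RT-PCR/CE readout of reporter mRNA; HepG2, transient transfection, 24 h dosing; DMSO baseline; bidirectional analysis.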
In experiment [15] the target is Nuclear receptor subfamily 1 group I member 3 (Homo sapiens) (UniProt Q14994). Kind of experiment: ATG_CAR_TRANS: Attagene TRANS-FACTORIAL HepG2 Assay for human Constitutive Androstane Receptor (CAR) (AID 2282969; active = hit-call score of the fitted dose curve at least 0.9, where 1 is the maximum;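 also: activators raise reporter mRNA above DMSO so AC50 marks induction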). The note with it: HepG2 Attagene TRANS-FACTORIAL CAR reporter. The method in brief:
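HepG2 cells transiently transfected with multiplexed GAL4-UAS reporter units expressing chimeric NR-Gal4 proteins; compound exposure 24 h. Reporter mRNA measured by RT-PCR, 6-FAM labelling, HpaI digestion and capillary electrophoresis; gain-of-signal fitted against DMSO baseline.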

In experiment [16] the target is Estrogen receptor (Homo sapiens) (UniProt P03372). The experiment in a line: ATG_ERa_TRANS: Attagene TRANS-FACTORIAL HepG2 Assay for human Estrogen Receptor alpha (ERa) (AID 2282970; active = hit-call score of the fitted dose curve at least 0.9, where 1 is the maximum). The note with it: HepG2 Attagene TRANS ERa GAL4 reporter, mRNA. The method, boiled down: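 Cells: HepG2, transiently transfected. Construct: GAL4-UAS reporter units regulated by exogenous NR-Gal4 chimeras. Time: 24 h. Detection: reporter mRNA by RT-PCR, capillary electrophoresis, fluorescence. Baseline: DMSO, upward fitting.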
Estrogen receptor (Homo sapiens), sequence (P03372 whole entry, looked up, the tested form may be a part): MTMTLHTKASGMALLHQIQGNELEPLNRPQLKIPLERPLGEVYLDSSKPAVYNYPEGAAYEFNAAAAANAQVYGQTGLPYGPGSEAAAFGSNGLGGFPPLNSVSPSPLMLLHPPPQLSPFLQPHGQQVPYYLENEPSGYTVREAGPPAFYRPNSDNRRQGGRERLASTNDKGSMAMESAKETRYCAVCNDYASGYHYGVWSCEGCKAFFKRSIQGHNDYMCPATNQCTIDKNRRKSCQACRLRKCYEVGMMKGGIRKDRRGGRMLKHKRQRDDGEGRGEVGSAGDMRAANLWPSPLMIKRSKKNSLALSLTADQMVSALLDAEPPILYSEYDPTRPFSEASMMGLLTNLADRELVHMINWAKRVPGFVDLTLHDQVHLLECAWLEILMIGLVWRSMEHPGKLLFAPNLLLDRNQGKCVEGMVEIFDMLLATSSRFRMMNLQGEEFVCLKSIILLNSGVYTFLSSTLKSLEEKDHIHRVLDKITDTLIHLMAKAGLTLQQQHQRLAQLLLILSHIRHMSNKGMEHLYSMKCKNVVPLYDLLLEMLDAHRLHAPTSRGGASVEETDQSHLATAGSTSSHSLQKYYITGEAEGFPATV

Experiment [17] addresses X-box-binding protein 1 (Homo sapiens) (UniProt P17861). Kind of experiment: ATG_Xbp1_CIS: Attagene CIS-FACTORIAL HepG2 Assay for human X-box Binding Protein 1 (XBP1) (AID 2282972). The note with it: HepG2 XBP1 cis-element reporter, Attagene multiplex; actives raise or lower the signal. The method, boiled down:
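HepG2, transient MRTU transfection (cis-promoter driven), 24 h compound exposure. Total RNA → oligo(dT) RT → PCR → 6-FAM labeling → HpaI cut → CE. Bidirectional fit vs DMSO.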

Experiment [18] is described as follows: ATG_M_19_TRANS: Attagene TRANS-FACTORIAL HepG2 Assay for M19 Transcription Factor (Internal Marker) (AID 2282974; active = hit-call score of the fitted dose curve at least 0.9, where 1 is the maximum). The note with it: HepG2 Attagene TRANS-FACTORIAL M19 internal marker reporter. The method, boiled down: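 Fluorescence of 6-FAM-labelled reporter cDNA fragments, separated by capillary electrophoresis, served as the readout. These derived from HepG2 cells carrying transfected GAL4-UAS reporter units after 24 h dosing, with DMSO as negative control.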

The target in experiment [19] is Steroid hormone receptor ERR1 (Homo sapiens) (UniProt P11474). Kind of experiment: ATG_ERRa_TRANS: Attagene TRANS-FACTORIAL HepG2 Assay for human Estrogen-Related Receptor alpha (ERRa) (AID 2282971; active = hit-call score of the fitted dose curve at least 0.9, where 1 is the maximum). The note with it: HepG2 Attagene TRANS reporter, ERRa transactivation. The method in brief: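 Reporter transcripts from ERRa-Gal4 chimera activity measured in transiently transfected human HepG2 cells 24 hours after dosing, using RT-PCR with 6-FAM primer extension, HpaI digestion and capillary electrophoresis; DMSO is baseline.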
Steroid hormone receptor ERR1 (Homo sapiens), sequence (P11474 whole entry, looked up, the tested form may be a part): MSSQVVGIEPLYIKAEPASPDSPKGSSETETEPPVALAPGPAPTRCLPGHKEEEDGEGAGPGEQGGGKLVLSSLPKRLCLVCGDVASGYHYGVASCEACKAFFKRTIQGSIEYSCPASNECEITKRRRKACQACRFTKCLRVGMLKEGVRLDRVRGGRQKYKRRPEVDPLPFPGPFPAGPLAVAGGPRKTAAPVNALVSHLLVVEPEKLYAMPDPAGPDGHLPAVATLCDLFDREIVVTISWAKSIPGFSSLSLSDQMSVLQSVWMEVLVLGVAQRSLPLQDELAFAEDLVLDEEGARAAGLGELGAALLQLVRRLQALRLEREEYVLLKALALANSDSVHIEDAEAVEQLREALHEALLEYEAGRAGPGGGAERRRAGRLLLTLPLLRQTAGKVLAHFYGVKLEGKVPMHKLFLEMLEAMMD

X-box-binding protein 1 (Homo sapiens), sequence (P17861 whole entry, looked up): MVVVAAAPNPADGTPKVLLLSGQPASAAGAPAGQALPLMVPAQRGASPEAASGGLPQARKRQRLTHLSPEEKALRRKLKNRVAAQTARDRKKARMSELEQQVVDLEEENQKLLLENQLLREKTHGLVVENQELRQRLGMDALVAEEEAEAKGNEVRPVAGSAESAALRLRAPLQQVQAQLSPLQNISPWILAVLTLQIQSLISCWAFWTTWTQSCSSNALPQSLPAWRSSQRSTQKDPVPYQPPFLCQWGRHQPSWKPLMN
Nuclear receptor subfamily 1 group I member 3 (Homo sapiens), sequence (Q14994 whole entry, looked up, the tested form may be a part): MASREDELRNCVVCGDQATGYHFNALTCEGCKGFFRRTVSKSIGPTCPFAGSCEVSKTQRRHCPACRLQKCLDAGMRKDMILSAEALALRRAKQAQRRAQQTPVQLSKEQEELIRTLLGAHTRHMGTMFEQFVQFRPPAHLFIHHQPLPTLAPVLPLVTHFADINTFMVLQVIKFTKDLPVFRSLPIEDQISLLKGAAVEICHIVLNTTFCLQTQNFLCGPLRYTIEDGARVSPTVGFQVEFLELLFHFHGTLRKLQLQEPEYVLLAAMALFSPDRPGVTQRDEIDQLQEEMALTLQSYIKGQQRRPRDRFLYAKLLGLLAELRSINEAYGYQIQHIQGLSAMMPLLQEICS
Signal transducer and activator of transcription 3 (Homo sapiens), sequence (P40763 whole entry, looked up): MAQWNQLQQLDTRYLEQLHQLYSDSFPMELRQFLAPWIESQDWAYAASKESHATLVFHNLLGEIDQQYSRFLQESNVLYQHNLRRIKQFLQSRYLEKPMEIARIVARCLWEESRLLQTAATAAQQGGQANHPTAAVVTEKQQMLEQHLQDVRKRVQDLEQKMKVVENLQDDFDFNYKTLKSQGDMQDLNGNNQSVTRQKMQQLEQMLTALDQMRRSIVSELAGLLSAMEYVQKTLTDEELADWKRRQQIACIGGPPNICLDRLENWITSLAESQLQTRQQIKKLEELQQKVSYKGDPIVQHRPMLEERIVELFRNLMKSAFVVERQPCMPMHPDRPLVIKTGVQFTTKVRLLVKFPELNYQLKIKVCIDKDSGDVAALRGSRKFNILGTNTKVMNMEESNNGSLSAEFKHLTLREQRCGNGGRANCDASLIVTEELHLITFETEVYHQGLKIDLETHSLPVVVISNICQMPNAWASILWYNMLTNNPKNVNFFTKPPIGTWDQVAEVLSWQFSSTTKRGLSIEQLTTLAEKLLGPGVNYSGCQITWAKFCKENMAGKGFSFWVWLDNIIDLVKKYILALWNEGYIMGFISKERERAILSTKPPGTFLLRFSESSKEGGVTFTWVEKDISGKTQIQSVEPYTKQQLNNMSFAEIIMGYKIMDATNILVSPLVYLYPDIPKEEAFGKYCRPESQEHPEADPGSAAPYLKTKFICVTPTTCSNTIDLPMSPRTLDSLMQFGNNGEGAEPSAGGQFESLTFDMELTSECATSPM

On to `COP(N)(=O)SC` (stereo not given), for which the result in experiment [1], in [2], in experiment [3], in experiment [4], in experiment [5] and in [6] was inactive. The molecule was classed as inactive in [7], in experiment [8], in [9], in experiment [10], in [11] and in [12]. For the same molecule, the molecule was called inactive in experiment [13], in [14], in experiment [15], in experiment [16], in experiment [17] and in experiment [18].
Take `COC(=O)C(C)Oc1ccc(Oc2ccc(Cl)cc2Cl)cc1` (stereo not given): the outcome in experiment [1], in experiment [2], in [5], in experiment [6], in experiment [7] and in [8] was inactive. In addition, the outcome in experiment [9], in experiment [10], in [11], in experiment [12], in experiment [13] and in [14] was inactive. The result in experiment [15], in [19], in experiment [17] and in experiment [18] was inactive. Also, the AC50 is 23 µM (active) and 16.9 µM (active) and 22 µM (active) in experiment [3]; 18.7 µM (active) and 11 µM (active) and 23 µM (active) in experiment [4].
For the molecule `CON(C)C(=O)Nc1ccc(Cl)c(Cl)c1`, the half-maximal activity concentration (AC50) in experiment [1] is 31.9 µM (active) and 27.2 µM (active); in experiment [3], 26.7 µM (active) [middle of 4 runs]; in [4], 69.6 µM (active); in experiment [14], 28.7 µM (active) and 35.7 µM (active) and 23.4 µM (active). For the same molecule, the outcome in experiment [1], in [2], in experiment [4], in experiment [5], in experiment [6] and in [7] was inactive. The result in experiment [9], in experiment [10], in experiment [11], in experiment [12], in experiment [13] and in [14] was inactive. For the same molecule, the result in [15], in experiment [16], in experiment [19], in experiment [17] and in [18] was inactive.
As for `CCCCOC(=O)c1ccccc1C(=O)OCCCC`, the half-maximal activity concentration (AC50) in experiment [1] was 27.5 µM (active) and 67 µM (active) and 50 µM (active); in [3], 27.4 µM (active) [middle of 5 runs]; in [5], 29 µM (active) and 50 µM (active); in [10] it was 39.8 µM (active); in [13], 65.8 µM (active). In addition, the result in experiment [1], in experiment [2], in [5], in experiment [6], in experiment [7] and in experiment [9] was inactive. For the same molecule, the result in [10], in experiment [11], in experiment [12], in experiment [13], in experiment [14] and in [15] was inactive. Moreover, the outcome in experiment [16], in experiment [19], in experiment [17] and in [18] was inactive.
Turning to `OC(c1ccc(Cl)cc1)(c1cncnc1)c1ccccc1Cl` (stereo not given), the result in [1], in experiment [2], in [3], in experiment [4], in experiment [5] and in experiment [6] was inactive. Besides, the result in experiment [7], in experiment [9], in experiment [10], in [11], in [12] and in experiment [13] was inactive. The result in [14], in experiment [15], in experiment [16], in [19], in experiment [17] and in experiment [18] was inactive. Moreover, the AC50 in [3] is 2.17 µM (active); in experiment [7] it was 12.6 µM (active); in [14], 50 µM (active); in experiment [16], 3.2 µM (active).
